The text below walks through data of PubChem BioAssay (EPA / NIEHS).

The term AC50 denotes the concentration at which the activity in the assay is half-maximal.

Results filed as inconclusive are left out. Activity calls are given as the source filed them. The calls were made as follows, unless noted: active = hit-call score of the fitted dose curve at least 0.9, where 1 is the maximum; inconclusive = response in the unintended direction; inactive = score below 0.9.

For experiment [1], the target named is Cellular tumor antigen p53 (Homo sapiens) (UniProt P04637). Briefly: TOX21_p53_BLA_p2_ratio: Tox21 HCT-116 p53 Agonism Beta-lactamase Assay, Ratio, Phase 2 (AID 2283592). The essentials:
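Cleaved-to-uncleaved substrate ratio (460 vs 530 nm) measured in HCT116 cells with an inducible beta-lactamase reporter linked to p53 activity. Compounds incubated 16 h at 37C before 2 h room-temperature CCF4-AM loading.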

Experiment [2] shares this target. In words: TOX21_p53_BLA_p3_ratio: Tox21 HCT-116 p53 Agonism Beta-lactamase Assay, Ratio, Phase 3 (AID 2283596). In short, it runs like this:
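Cells were seeded at 4000/well, rested 5 h at 37C, then dosed with DMSO compound solutions (217-fold dilution) for 16 h. CCF4-AM substrate was loaded for 2 h at room temperature, and the 460/530 nm emission ratio was fitted for gain of signal versus DMSO.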

Experiment [3] shares this target. In words: TOX21_p53_BLA_p5_ratio: Tox21 HCT-116 p53 Agonism Beta-lactamase Assay, Ratio, Phase 5 (AID 2283599). The essentials:
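Beta-lactamase reporter ratio (blue 460 nm over green 530 nm, 405 nm excitation) after 2 h CCF4-AM loading, in HCT-116 cells exposed 16 h at 37 C to compounds pinned at 217-fold dilution. Increases relative to DMSO baseline scored.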

Experiment [4] shares this target. Briefly: TOX21_p53_BLA_p4_ratio: Tox21 HCT-116 p53 Agonism Beta-lactamase Assay, Ratio, Phase 4 (AID 2283601). The essentials: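 Signal is the blue/green (460nm/530nm) ratio of cleaved versus uncleaved CCF4-AM substrate, read after 2 h substrate loading. Cells were HCT116 carrying the p53-responsive beta-lactamase reporter, dosed 16 h at 37C, 5% CO2; CellTiter-Glo measured in parallel.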

Experiment [5] in a line: TOX21_TRB_BLA_Antagonist_Followup_viability: Viability Assessment in the Tox21 Thyroid Hormone Receptor beta Antagonism Beta-lactamase (BLA) Follow-Up Assay (AID 2283961). In short, it runs like this:
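Cytotoxicity is measured in parallel with the antagonist-mode TRβ beta-lactamase screen, using ATP-coupled luciferase luminescence. Engineered HEK293T cells are treated for 18 h with 11-point compound series in triplicate.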

Experiment [6] in a line: TOX21_TR_RXR_BLA_Antagonist_Followup_viability: Viability Assessment in the Tox21 Thyroid Hormone Receptor beta Retinoid X Receptor alpha (RXRa) Antagonism Beta-lactamase (BLA) Follow-Up Assay (AID 2283979). In short, it runs like this:
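Follow-up compounds (11 concentrations, triplicate) were incubated 16 h at 37C/5% CO2 with HEK293T RXRa-bla cells seeded at 2,500/well in charcoal-stripped-serum medium. ATP content by CellTiter-Glo luminescence gave viability; curves fitted in both directions against DMSO.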

The nature of experiment [7]: TOX21_p53_BLA_p5_viability: Viability Assessment in the Tox21 HCT-116 p53 Agonism Beta-lactamase Assay, Phase 5 (AID 2283600). The essentials: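 Viability is taken from cellular ATP content, measured by luciferase luminescence in the same wells after the beta-lactamase ratio read. Cells are seeded at 4000 per well and exposed to DMSO-dissolved compounds, diluted 217-fold, for 16 h.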

For experiment [8], the target named is PGR (gene 5241) (UniProt P06401). In words: TOX21_PR_BLA_Followup_Agonist_ratio: Tox21 HEK293 Progesterone Receptor (PR) Agonism Beta-lactamase Follow-Up Assay, Ratio (AID 2283933). The essentials:
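Read-out: ratio of cleaved (ch2) to uncleaved (ch1) beta-lactamase substrate fluorescence, gain-of-signal relative to DMSO baseline. Cells: PR-UAS-bla HEK293T, 2% charcoal-stripped FBS; compound exposure 16 hr, 37C; substrate 2 hr, RT.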

Experiment [9] shares this target. Briefly: TOX21_PR_LUC_Followup_Agonist: Tox21 HEK293 Progesterone Receptor (PR) Agonism Luciferase Follow-Up Assay (AID 2283937; active = hit-call score of the fitted dose curve at least 0.9, where 1 is the maximum; inactive = score below 0.9). In short, it runs like this: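 Luminescence read-out (ONE-Glo, 30 min at room temperature) of PR-driven luciferase in HEK293-PR-A-luc cells after 16 h compound exposure at 37C; gain of signal fitted relative to DMSO baseline.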
Experiment [10] shares this target. Briefly: TOX21_PR_LUC_Followup_Antagonist: Tox21 HEK293 Progesterone Receptor (PR) Antagonism Luciferase Follow-Up Assay (AID 2283938).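 Also: curve fitted upward as signal gain over DMSO baseline despite antagonist label.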 The essentials:
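A follow-up to the PR bla screen using HEK293-PR-A-luc cells, multiplexed with cell viability to flag cytotoxicity. Reporter luminescence after 16 h compound exposure was analysed relative to DMSO.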

Experiment [11] can be described thus: CCTE_Harrill_HTTr_Viability_MCF7: CCTE's 6-hour Cell Viability Assessment for the High-Throughput Transcriptomics (HTTr) Platform, in MCF-7 cells cultured in DMEM + 10% fetal bovine serum, Harrill Lab (AID 2284010; active = hit-call score of the fitted dose curve at least 0.9, where 1 is the maximum; inactive = score below 0.9). In short, it runs like this: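 PI exclusion, high-content imaging; 8-pt dilution series, 6 h exposure; bidirectional fit vs DMSO (neg. ctrl/baseline); gain of signal = loss of membrane integrity.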

Experiment [12] can be described thus: CCTE_Harrill_HTTr_Apoptosis_MCF7: CCTE's 6-hour Apoptosis Assessment for the High-Throughput Transcriptomics (HTTr) Platform, in MCF-7 cells cultured in DMEM + 10% fetal bovine serum, Harrill Lab (AID 2284011; active = hit-call score of the fitted dose curve at least 0.9, where 1 is the maximum; inactive = score below 0.9). In short, it runs like this:
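Cells are dosed with test chemicals at eight concentrations and imaged 6 hours later for caspase-3/7 activity using a green fluorogenic detection reagent. Activity is fitted in both directions against DMSO controls.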

Experiment [13] is described as follows: CCTE_Harrill_HTTr_CellCount_MCF7: CCTE's Cell Proliferation Assessment for the High-Throughput Transcriptomics (HTTr) Platform, Harrill Lab (AID 2284012).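 Also: count of Hoechst-stained nuclei per well by high-content imaging in MCF-7 cells; cells exposed to compound for six hours; intended direction is loss of nuclei count meaning fewer cells.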 The essentials: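 Readout: Hoechst nuclear count by high-content imaging. MCF-7, 8-point dilution series, 6 h exposure. Bidirectional fit vs DMSO baseline.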

Sequence of PGR (gene 5241) (P06401 whole entry, looked up): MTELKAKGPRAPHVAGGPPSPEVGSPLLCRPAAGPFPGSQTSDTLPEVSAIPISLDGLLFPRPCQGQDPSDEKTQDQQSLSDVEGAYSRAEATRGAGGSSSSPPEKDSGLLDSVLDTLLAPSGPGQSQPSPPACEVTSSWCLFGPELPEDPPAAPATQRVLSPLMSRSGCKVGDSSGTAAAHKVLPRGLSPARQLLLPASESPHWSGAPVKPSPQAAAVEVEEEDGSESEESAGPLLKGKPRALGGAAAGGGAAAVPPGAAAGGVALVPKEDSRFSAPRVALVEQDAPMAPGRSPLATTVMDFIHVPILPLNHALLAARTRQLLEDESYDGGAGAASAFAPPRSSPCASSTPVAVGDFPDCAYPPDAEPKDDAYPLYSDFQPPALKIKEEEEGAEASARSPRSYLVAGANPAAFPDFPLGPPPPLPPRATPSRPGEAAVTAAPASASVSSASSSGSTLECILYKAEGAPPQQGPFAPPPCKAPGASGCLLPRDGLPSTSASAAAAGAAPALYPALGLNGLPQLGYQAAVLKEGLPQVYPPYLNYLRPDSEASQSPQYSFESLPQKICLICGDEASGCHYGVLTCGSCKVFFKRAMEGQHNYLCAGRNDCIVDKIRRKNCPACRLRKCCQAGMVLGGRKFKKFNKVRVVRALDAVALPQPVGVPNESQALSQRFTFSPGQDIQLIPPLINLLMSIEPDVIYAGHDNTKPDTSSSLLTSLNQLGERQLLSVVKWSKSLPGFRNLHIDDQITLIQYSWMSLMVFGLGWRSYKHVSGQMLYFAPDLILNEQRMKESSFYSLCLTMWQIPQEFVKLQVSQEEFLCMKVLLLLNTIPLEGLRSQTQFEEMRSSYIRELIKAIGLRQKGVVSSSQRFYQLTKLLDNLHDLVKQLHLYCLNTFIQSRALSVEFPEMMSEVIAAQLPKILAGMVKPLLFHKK
Sequence of Cellular tumor antigen p53 (Homo sapiens) (P04637 whole entry, looked up): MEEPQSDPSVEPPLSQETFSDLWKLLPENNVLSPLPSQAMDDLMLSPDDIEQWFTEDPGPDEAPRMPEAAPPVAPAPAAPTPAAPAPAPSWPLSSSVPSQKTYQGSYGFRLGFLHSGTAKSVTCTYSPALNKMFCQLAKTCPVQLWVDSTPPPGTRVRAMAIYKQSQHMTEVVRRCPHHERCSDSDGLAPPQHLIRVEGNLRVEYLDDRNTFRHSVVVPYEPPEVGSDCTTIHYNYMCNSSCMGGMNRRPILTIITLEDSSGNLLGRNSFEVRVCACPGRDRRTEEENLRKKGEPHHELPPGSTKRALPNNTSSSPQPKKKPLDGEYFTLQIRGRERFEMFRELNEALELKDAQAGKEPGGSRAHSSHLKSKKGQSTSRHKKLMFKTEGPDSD

As to `CCOC(=O)C1=C[C@]2(CC)CCCN3CCc4c(n1c1ccccc41)[C@@H]32`, the outcome in experiment [1], in [2], in experiment [3], in experiment [4], in [5] and in [6] was inactive.
As to `CCC=O`, the outcome in experiment [1], in [2], in experiment [3] and in [4] was inactive.
On to `Cc1ccccc1OCC(O)CNCCOc1ccc(C(N)=O)cc1` (centres undefined), for which the result in experiment [1], in experiment [2], in experiment [3] and in experiment [4] was inactive.
For `O=C(c1ccc(O)cc1)c1ccc(O)cc1`, the result in experiment [1], in experiment [2] and in experiment [3] was inactive. In experiment [4], the AC50 was 75.5 µM (active).
Turning to `CC[C@]12CCCN3CCc4c(n(c5ccccc45)C(=O)C1)[C@@H]32`, the AC50 in experiment [1] is 3570 nM (active); in [2], 4.33 µM (active); in experiment [3], 5.58 µM (active); in experiment [4], 3.51 µM (active).
In the case of `NC[C@H]1O[C@H](O[C@H]2[C@H](O[C@@H]3O[C@H](CO)[C@@H](O)[C@H]3O)C(O)[C@H](N)C[C@@H]2N)[C@H](N)[C@@H](O)[C@@H]1O` (some centres undefined), the result in experiment [1], in [2], in experiment [3] and in experiment [4] was inactive.
`CN(C)CCN(Cc1ccc(Cl)cc1)c1ccccn1`: the result in experiment [1], in [2], in experiment [3] and in [4] was inactive.
As for `O=C(CO)[C@@H](O)[C@H](O)[C@@H](O)CO`, the result in experiment [1], in experiment [2] and in experiment [7] was inactive.
For the compound `COC(=O)Nc1nc2ccc(C(=O)c3cccs3)cc2[nH]1`, the values for the AC50 in experiment [1] and in [2] were 94.3 nM (active) and 0.0458 µM (active), respectively. The outcome in experiment [7] was inactive.
As for `NS(=O)(=O)c1cc2c(cc1Cl)NC(Cc1ccccc1)NS2(=O)=O` (centres undefined), the result in experiment [1], in experiment [2] and in [7] was inactive.
In the case of `COC(=O)Nc1nc2ccc(C(=O)c3ccccc3)cc2[nH]1`, the AC50 in experiment [1] is 192 nM (active). In addition, the outcome in [2], in experiment [3] and in [4] was inactive.
`CCOC(=O)C1=C(C)NC(C)=C(C(=O)OC)C1c1cccc(Cl)c1Cl` (centres undefined): the result (in experiment [1]; in experiment [2]; in experiment [3]; in experiment [4]; in the experiment with PGR (gene 5241) [8]; with PGR (gene 5241) [9]) was inactive. The AC50 with PGR (gene 5241) [10] is 13.4 µM (active).
For the compound `NC(=O)CC[C@@H]1NC(=O)[C@H](Cc2ccccc2)NC(=O)[C@H](Cc2ccc(O)cc2)NC(=O)[C@@H](N)CSSC[C@@H](C(=O)N2CCC[C@H]2C(=O)N[C@@H](CCCN=C(N)N)C(=O)NCC(N)=O)NC(=O)[C@H](CC(N)=O)NC1=O`, the result in experiment [1], in [2], in experiment [3] and in experiment [4] was inactive.
As to `COc1cc(C(=O)NCCCCCC(=O)O)cc(OC)c1OC`, the outcome in experiment [1], in experiment [2], in experiment [3] and in experiment [4] was inactive.
As for `NC(=O)N1c2ccccc2CC(=O)c2ccccc21`, the outcome in [1], in experiment [2], in experiment [3], in experiment [4], in [11] and in [12] was inactive. The call in experiment [13] was inactive.
As for `COc1cc2nc(N3CCN(C(=O)c4ccco4)CC3)nc(N)c2cc1OC`, the outcome in [1], in experiment [2], in experiment [3] and in experiment [4] was inactive.
